# According to PubChem BioAssay AID588727 (Southern Research Specialized Biocontainment Screening …, 2011):
# In all, about 350,000 compounds went through this assay and about 450 (0.13%) were called active. No rule for the calls is given here. Only a sample is shown. Measured potencies and affinities stand elsewhere. Where a SMILES comes first, the peptide text is derived from it. [ ]: non-standard residue; d: D form.
# Experiment: inhibitors of VEEV TC-83 cytopathic effect, confirmation, Vero cells (AID 588727)
# Details: VEEV TC-83 cytopathic effect inhibition, at 20 µM
# [1] = stronger effect = higher value unless noted
# [2] = measured here: 10K pilot screen inhibition, stronger effect = higher value
smiles,measurement,setting,value
COc1ccc(/C=C(/NC(=O)c2ccccc2)C(=O)N2CCCC2)cc1,inhibition,[1],1.46% (inactive)
CCN(Cc1ccccc1)C(=O)c1ccc(N(C)S(=O)(=O)c2ccc(C)cc2)cc1,inhibition,[1],10.1% (inactive)
CC(=O)NC1=NN(C(C)=O)C(c2ccc(C)cc2)S1 (configuration not stated),inhibition,[1],0.39% (inactive)
Cc1[nH]c2ccccc2c1/C=N/NC(=O)c1cccc(F)c1,inhibition,[1],4.66% (inactive)
CCOC(=O)CNC(=O)CSc1nc(C(C)C)nc2c1cnn2-c1ccccc1,inhibition,[1],8.46% (inactive)
COc1ccc(-c2cc(=O)oc3cc(OC(C)C(=O)NCCCn4ccnc4)ccc23)cc1 (configuration not stated),inhibition,[1],1.83% (inactive)
CCCc1nc2c(=O)n(C)c(=O)[nH]c2n1CCC,inhibition,[1],0.72% (inactive)
CCn1c(=O)c2[nH]c(SC)nc2n(CC)c1=O,inhibition,[1],1.13% (inactive)
COc1ccccc1-c1ccc2c(c1)O[C@@H](CN(C)C(=O)Nc1cccc(F)c1)[C@H](C)CN([C@H](C)CO)S2(=O)=O,inhibition,[1],5.59% (inactive)
O=C(N/N=C(/CC(=O)c1cccs1)C(F)(F)F)c1ccc(O)cc1,inhibition,[1],0.06% (inactive)
O=C(N/N=C(\CC(=O)c1cccs1)C(F)(F)F)c1cccnc1,inhibition,[1],inactive
CCOCCn1c(CN2CCN(c3cccc(Cl)c3)CC2)nc2c1c(=O)n(C)c(=O)n2C,inhibition,[1],inactive
COc1ccc(N2CCN(C(=O)c3cc(=O)c4cc(Cl)ccc4o3)CC2)cc1,inhibition,[1],0.39% (inactive)
COC(=O)c1ccc(C(=O)OCc2nc3cc4ccccc4cc3[nH]2)cc1,inhibition,[1],0.06% (inactive)
Nc1ccc(C(=O)OCc2nc3ccccc3[nH]2)cc1,inhibition,[1],2.64% (inactive)
COc1ccc(CN(CC(=O)NCc2ccc(F)cc2)C(=O)c2csnn2)cc1,inhibition,[1],1.52% (inactive)
COc1ccc(NC(=O)c2nc[nH]c2C(=O)NCC(=O)OC(C)(C)C)cc1,inhibition,[1],3.26% (inactive)
Cc1cccc(C(=O)NC(=S)NNC(=O)c2cccs2)c1,inhibition,[1],inactive
O=C(NNC(=S)NC(=O)c1cccs1)c1ccc(O)cc1,inhibition,[1],3.95% (inactive)
O=C(NNC(=S)NC(=O)c1ccccc1)c1ccc(O)cc1,inhibition,[1],4.47% (inactive)
O=C(NNC(=S)NC(=O)c1ccco1)c1ccc(F)cc1,inhibition,[1],0.7% (inactive)
Cc1cccc(C(=O)NNC(=S)NC(=O)c2ccccc2)c1,inhibition,[1],46.7% (inactive)
Cc1ccc(C(=O)NC(=S)NNC(=O)c2ccccc2)cc1,inhibition,[1],0.96% (inactive)
Cc1ccc(C(=O)NNC(=O)c2ccco2)cc1,inhibition,[1],1.42% (inactive)
Cc1cccc(C(=O)NC(=S)NCc2ccccc2)c1,inhibition,[1],2.47% (inactive)
COc1ccccc1NC(=O)C1CCN(S(=O)(=O)c2cccc3nonc23)CC1,inhibition,[1],9.33% (inactive)
CCOC(=O)c1ccc(NC(=O)CSc2nnc(CNc3ccc(OC)cc3)n2C)cc1,inhibition,[1],0.98% (inactive)
O=C(c1ccc(N2CCOCC2)c([N+](=O)[O-])c1)N1CCCCC1,inhibition,[1],2.47% (inactive)
CC1CC(C)CN(CCCNC(=O)CN2C(=O)c3cccnc3Oc3ccccc32)C1 (configuration not stated),inhibition,[1],inactive
O=C(CCC(=O)OCC(=O)c1ccc([N+](=O)[O-])cc1)Nc1ccccc1Cl,inhibition,[1],inactive
CCOc1ccc(CN2CCN(Cc3cn(CC)nc3C)CC2CCO)cc1 (configuration not stated),inhibition,[1],inactive
CCOC(=O)c1sc2nc(C)nc(Nc3ccc(OC)cc3)c2c1C,inhibition,[1],3.17% (inactive)
COc1ccc(C(=O)Nc2ccccc2C(=O)N2CCCCCC2)cc1OC,inhibition,[1],5.61% (inactive)
CN1CCN(CCC(=O)Nc2ccc(C3CCCC3)cc2)CC1,inhibition,[1],4.6% (inactive)
O=C(Nc1ccc(N2CCN(C(=O)c3ccco3)CC2)cc1)c1cccnc1Cl,inhibition,stronger effect = higher value,0.8% (inactive)
same,inhibition,[2],1.86%
COc1ccc(C)cc1NC(=O)C1CCN(C(=O)Cc2ccccc2)CC1,inhibition,[1],0.59% (inactive)
COc1ccc(C(=O)NNC(=S)NC(=O)c2ccc(OC)cc2)cc1,inhibition,[1],2.82% (inactive)
Cc1cccc(C(=O)NC(=S)NNC(=O)COc2c(C)cccc2C)c1,inhibition,[1],1.29% (inactive)
COc1ccc(C(=O)NC(=S)NNC(=O)COc2ccccc2)cc1,inhibition,[1],1.92% (inactive)
Cc1cccc(C)c1OCC(=O)NNC(=S)NC(=O)C1CC1,inhibition,[1],9.29% (inactive)
O=C(COc1ccccc1)NNC(=S)NC(=O)c1ccccc1,inhibition,[1],52.2% (inactive)
COc1ccccc1C(=O)NC(=S)NNC(=O)c1sc2ccccc2c1Cl,inhibition,[1],0.8% (inactive)
COc1ccc(C(=O)NC(=S)NNC(=O)c2ccc(C)cc2)cc1,inhibition,[1],50.1% (inactive)
COc1ccccc1C(=O)NNC(=S)NC(=O)c1sc2ccccc2c1Cl,inhibition,[1],4.48% (inactive)
CCCc1nnc(NC(=O)CNc2ccc(F)cc2)s1,inhibition,[1],1.71% (inactive)
CN(C)c1ccc(CNC(=O)c2cc(S(=O)(=O)N3CCCC3)cn2C)cc1,inhibition,stronger effect = higher value,0.58% (inactive)
same,inhibition,[2],0.765%
Cc1ccc(C)c(S(=O)(=O)N/N=C/c2ccc(N3CCOCC3)cc2)c1,inhibition,[1],13% (inactive)
COc1ccc(-c2nnc(SCc3cccc(C)c3)n2N)cc1,inhibition,[1],1.8% (inactive)
O=c1n(Cc2ccccc2Cl)nc2n1-c1ccccc1SC2,inhibition,[1],1.6% (inactive)
CN1CCN(NC(=O)c2cn(-c3ccccc3)nc2-c2cccc(Br)c2)CC1,inhibition,[1],4.96% (inactive)
O=C(NC(=S)NNC(=O)c1cc2ccccc2cc1O)c1ccco1,inhibition,[1],35.8% (inactive)
COc1ccc(C(=O)NNC(=S)NC(=O)c2ccco2)cc1,inhibition,[1],3.21% (inactive)
O=C(CCc1ccccc1)NNC(=S)NC(=O)c1ccccc1,inhibition,[1],8.58% (inactive)
COc1ccc(C(=O)NC(=S)NCCc2ccccc2)cc1,inhibition,[1],inactive
CC1CCN(c2ccc(C(=O)OCC(=O)NCCN3C(=O)CSC3=O)cc2[N+](=O)[O-])CC1,inhibition,[1],2.94% (inactive)
Nc1nc(=O)n(C2CCCO2)cc1Br (configuration not stated),inhibition,[1],inactive
CCCCn1nnnc1SCC(=O)NCc1ccco1,inhibition,[1],0.76% (inactive)
CCOc1ccc(CCNC(=O)CCc2nnc3ccc(N4CCOCC4)nn23)cc1OCC,inhibition,[1],0.04% (inactive)
CCN(CC(=O)Nc1ccc(NC(C)=O)cc1)C(=O)C12CC3CC(CC(Cl)(C3)C1)C2,inhibition,[1],inactive
Cn1cc(C(=O)Nc2ccc(Cl)c(Cl)c2)cn1,inhibition,[1],0.63% (inactive)
O=C(NC(Cc1c[nH]c2ccccc12)C(=O)O)c1cccs1 (configuration not stated),inhibition,[1],0.43% (inactive)
O=C(NC(Cc1c[nH]c2ccccc12)C(=O)N/N=C/c1ccc(Cl)cc1)c1cccs1 (configuration not stated),inhibition,[1],6% (inactive)
O=C(NC(Cc1c[nH]c2ccccc12)C(=O)Nc1ccc(OC(F)(F)F)cc1)c1cccs1 (configuration not stated),inhibition,[1],11.9% (inactive)
O=C(Nc1ccc(F)c([N+](=O)[O-])c1)c1cccs1,inhibition,[1],0.78% (inactive)
Cc1cc(C)nc(N2C(=O)CC(C(=O)O)NC2=NCCc2c[nH]c3ccccc23)n1 (configuration not stated),inhibition,[1],inactive
COc1ccc(/C=N/NC(=O)c2c(-c3ccccc3)noc2C)cc1,inhibition,[1],1.23% (inactive)
CN(C)CCCN(C(=O)c1ccc(S(=O)(=O)N2CCc3ccccc32)cc1)c1nc2c(Cl)cccc2s1,inhibition,[1],12.6% (inactive)
COc1cc2nc(N(CCCN(C)C)C(=O)c3ccc(S(=O)(=O)N4CCc5ccccc54)cc3)sc2cc1OC,inhibition,[1],5.52% (inactive)
O=C(NC1CONC1=O)OCC(Cl)(Cl)Cl (configuration not stated),inhibition,[1],inactive
CCc1nnc(NC(=O)C2CC(=O)N(Cc3ccco3)C2)s1 (configuration not stated),inhibition,[1],2.16% (inactive)
Cc1cccc[n+]1CC(=O)c1ccc([N+](=O)[O-])cc1,inhibition,[1],inactive
Cc1cc(C)c[n+](CC(=O)c2ccc(C)c([N+](=O)[O-])c2)c1,inhibition,[1],0.1% (inactive)
S=C(N/N=C/c1ccc2ncccc2c1)Nc1ccccc1,inhibition,[1],9.82% (inactive)
COc1ccccc1C(=O)Nc1ccc2c(c1)CCCN2C(=O)c1cccs1,inhibition,[1],4.26% (inactive)
O=C(Nc1ccc2c(c1)CCCN2C(=O)c1cccs1)c1ccccc1,inhibition,[1],6.53% (inactive)
CCn1nnnc1SCC(=O)N1CCOCC1,inhibition,[1],0.74% (inactive)
COc1ccc(N2CC(C(=O)N/N=C/c3cc([N+](=O)[O-])ccc3O)CC2=O)cc1 (configuration not stated),inhibition,[1],2.03% (inactive)
CC[C@H](C)[C@@H]1NC(=O)[C@H]([C@@H](C)CC)NC(=O)[C@@H](CC(C)C)NC(=O)[C@H](Cc2ccccc2)NC(=O)[C@H](Cc2ccccc2)NC(=O)[C@@H]2CCCN2C(=O)[C@@H]2CCCN2C(=O)[C@H](C(C)C)NC(=O)[C@H](CC(C)C)NC1=O (cyclo(FF[dL]IILVPP)),inhibition,[1],inactive
CCC(C)[C@@H]1NC(=O)N(CCCN2CCCC2=O)C1=O (some centres not stated),inhibition,[1],2.56% (inactive)
Cc1ccccc1NC(=O)NCCCN1CCN(C)CC1,inhibition,[1],0.45% (inactive)
Cc1ccccc1NC(=O)NCCN1CC1,inhibition,[1],inactive
CC(NC(=O)c1cccc(S(=O)(=O)N(C)c2ccccc2)c1)c1cccnc1 (configuration not stated),inhibition,[1],1.03% (inactive)
C[N+]1(CCCCSc2ccc(O)cc2)CCCCC1,inhibition,[1],inactive
Cc1ccc(NC(=O)CSc2ccc(-c3ccccn3)nn2)cc1,inhibition,[1],0.64% (inactive)
O=C(CSc1nnc2ccccn12)Nc1ncc(Cl)cc1Cl,inhibition,[1],3.72% (inactive)
CC(C)NC(=O)CSc1nc2ccccc2n1-c1ccccc1,inhibition,[1],3.21% (inactive)
Cc1ccc(-n2c(SCC(=O)Nc3cccc(S(N)(=O)=O)c3)nc3ccccc32)cc1,inhibition,[1],2.21% (inactive)
CC(C)(C)NC(=O)CSc1nc2ccccc2n1-c1ccccc1,inhibition,[1],7.16% (inactive)
Cn1nnnc1SCC(=O)Nc1ncc(Cl)cc1Cl,inhibition,[1],2.56% (inactive)
Cc1nnc(SCC(=O)Nc2ncc(Cl)cc2Cl)n1Cc1ccccc1,inhibition,[1],1.6% (inactive)
CC(C)c1ccc(-c2cc(C(=O)N3N=C(C(F)F)CC3(O)C(F)F)c3ccccc3n2)cc1 (configuration not stated),inhibition,[1],inactive
O=C1CCC(C(=O)N2CCCCO2)CN1CCc1ccccc1 (configuration not stated),inhibition,[1],2.16% (inactive)
COc1ccc(C2CN=NC2C(=O)c2ccccc2)cc1 (configuration not stated),inhibition,[1],0.98% (inactive)
Cc1ccc(/C=N/n2c(-c3cccnc3)n[nH]c2=S)o1,inhibition,[1],0.4% (inactive)
CC(=O)Nc1ccc(S(=O)(=O)NC2=NCN(c3cccc([N+](=O)[O-])c3)CN2)cc1,inhibition,[1],0.07% (inactive)
